# From PubChem
# Sampled rows, rich in hits. Any-hit rate of the full collection: about 2%.
# PG9 Ab binder = PG9 antibody binding by small molecule | TR-FRET gp120-PG9 antibody binding | inhibition, % at 6.7 µM | 360,000 tested, 0.43% active | AID 624416; in the data active means inhibition above about 8.5%
# Exocytosis inh = blocks lytic granule exocytosis; TALL-104 LAMP-1 surface exposure, flow cytometry; cells stimulated with thapsigargin and PMA; 360,000 tested, 0.66% active; inhibition, % at 10 µM;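 active means inhibition above about 55%, limit read from the data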
# VLA-4 inh = inhibition in a human VLA-4 binding assay; AID 2557; P13612; 330,000 tested, 0.2% active; VLA-4 expressing cells, ligand binding flow cytometry; inhibition, % (about 7 µM as worked out from the volumes in the protocol); in the data active means inhibition above about 50%
# NR1D1 modulator = Rev-erb alpha (human) modulation | P20393 | Rev-erbα–FITC-DNA binding, fluorescence polarization, 90 min | activity, % at 10 µM | 370,000 tested, 0.79% active | AID 1259318;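 active means activity above about 14%, limit read from the data; passing the limit was not always enough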;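 further: 0% = DMSO wells with 35 nM protein and 100% = DMSO wells with 750 nM protein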
# Target sequence (P20393 whole entry, looked up): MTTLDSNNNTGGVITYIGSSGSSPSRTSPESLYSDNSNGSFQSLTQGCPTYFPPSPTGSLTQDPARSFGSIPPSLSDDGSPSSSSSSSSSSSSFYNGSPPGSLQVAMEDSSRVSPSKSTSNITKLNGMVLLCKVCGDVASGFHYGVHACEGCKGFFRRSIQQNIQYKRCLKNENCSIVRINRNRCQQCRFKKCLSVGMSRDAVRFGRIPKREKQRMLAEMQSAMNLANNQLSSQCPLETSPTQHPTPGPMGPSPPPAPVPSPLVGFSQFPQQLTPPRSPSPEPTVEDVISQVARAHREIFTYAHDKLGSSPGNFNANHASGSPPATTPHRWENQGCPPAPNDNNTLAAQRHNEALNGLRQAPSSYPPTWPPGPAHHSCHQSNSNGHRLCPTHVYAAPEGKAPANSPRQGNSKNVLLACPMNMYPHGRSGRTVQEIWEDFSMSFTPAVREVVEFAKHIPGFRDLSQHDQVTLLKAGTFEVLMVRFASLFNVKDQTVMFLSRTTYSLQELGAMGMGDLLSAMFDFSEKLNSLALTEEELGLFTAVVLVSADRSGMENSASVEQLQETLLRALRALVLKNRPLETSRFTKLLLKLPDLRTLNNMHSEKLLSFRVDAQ
# ABCB6 inh 2 = blocks the human ABCB6 transporter; Q9NP58; K562-ABCB6 porphyrin accumulation, flow cytometry, 1 h; hits give low values; fluorescence ratio to DMSO, % at 10 µM; 360,000 tested, 0.19% active; AID 602162;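 active means fluorescence ratio to DMSO below 75%, the collection mean minus 3 SD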;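 further: signal is porphyrin accumulated inside mitochondria; 100% equals median channel fluorescence of DMSO control wells; lower ratio means ABCB6 inhibition with less porphyrin fluorescence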
# NR1D1 mod conf = confirmation of modulators of human Rev-erb alpha DNA binding; shares compounds with NR1D1 modulator; Rev-erb alpha FITC-DNA binding, fluorescence polarization, 90 min; activation, % at 25 µM; 3,000 tested, 61% active;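 active means activation at or above a set limit, or at least 3 SD above the negative control mean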;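 further: 0% = 35 nM protein with DMSO and 100% = 750 nM protein high control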
# RORg counter = counter-screen for Rev-erb alpha modulators: RORgamma DNA binding; shares compounds with NR1D1 modulator; purified RORgamma protein-FITC-DNA binding, fluorescence polarization; IC50, µM; 910 tested, 8% active;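 active means Compounds whose fitted half-maximal concentration for disrupting protein-DNA binding is below 10 micromolar; the record names Rev-erb in its text, so the target is in doubt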
# * hit, by the source's call; i = inactive; · = no result shown.
SMILES,PG9 Ab binder,Exocytosis inh,VLA-4 inh,NR1D1 modulator,ABCB6 inh 2,NR1D1 mod conf,others
CC(C)Nc1nc(-c2cccnc2)nc(-c2ccccc2)c1C#N,0.3,4.5,-4.4,22.6*,100.0,0.8,
COC(=O)C[C@@H]1CC[C@@H]2[C@@H](COc3ccc(NC(=O)Nc4ccccc4)cc3C(=O)N2C)O1,·,·,·,-4.3,·,·,
CCOc1ccc2nc(SCC(=O)Nc3ccc(S(=O)(=O)N4CCCC4)cc3)c(C)cc2c1,-0.4,-0.7,3.1,25.1*,98.0,17.5,
Cc1ccc(NC(=O)C2CCCN(S(=O)(=O)c3ccc4[nH]c(=O)ccc4c3)C2)cc1C (configuration not stated),5.5,7.5,-6.7,5.3,100.0,·,
O=C(Nc1ncccn1)c1cc([N+](=O)[O-])cc([N+](=O)[O-])c1,0.1,-1.3,14.2,-2.7,100.0,·,
CCOC(=O)C(=C1Nc2ccccc2N1)n1c(-c2cnccn2)nc2ccccc21,-1.9,-3.3,·,-1.0,96.0,·,
CCCNC(=O)c1ccc(N2CCC3(CC2)CC(c2ccccc2)=NO3)c(NC(=O)c2cccc(OC)c2)c1,0.3,15.7,-4.2,20.3*,90.0,1.3,
C=CCn1c(SCCN2C(=O)c3ccccc3C2=O)nc2scc(-c3ccc(F)cc3)c2c1=O,1.2,-2.2,·,21.1*,94.0,14.2,
COc1cc(OC)cc(C(=O)Nc2ccc(S(=O)(=O)Nc3ccccn3)cc2)c1,-2.2,16.4,5.7,24.6*,99.0,16.9,
COC(=O)c1cc(-c2ccccc2OC)c(=O)n2c1CCC2,·,·,·,0.4,·,·,
CN(C)c1nc(-c2cccnc2)nc(-c2ccccc2)c1C#N,-2.2,4.8,-4.2,36.9*,99.0,29.5*,RORg counter=>40
N#Cc1c(N2CCOCC2)nsc1-c1ccc(C(F)(F)F)cc1,4.7,2.6,9.3,22.1*,93.0,16.4,
COc1cc(NC(=O)CCc2nnc3ccc(N4CCC(C)CC4)nn23)cc(OC)c1,-0.7,-2.7,0.4,8.5,101.0,·,
CCOC(=O)c1sc(=NC(=O)c2cc(OC)c(OC)c(OC)c2)n(C)c1C,28.2*,17.2,1.8,30.3*,104.0,-4.0,
COc1ccc(-c2cc(-c3cccnc3)c(C#N)c(N)n2)cc1,1.0,8.4,-32.9,39.8*,102.0,35.8*,RORg counter=>40
O=C(c1ccccc1)N1N=C(c2ccccc2O)CC1c1ccccc1 (configuration not stated),3.7,2.9,6.6,56.7*,97.0,35.9*,RORg counter=6.88*
CCOC(=O)CC[C@@H]1CC[C@]2(CCCN(C(=O)c3ccno3)C2)O1,·,·,·,-0.4,·,·,
Cc1c(Cl)ccc2c(C(N)=O)cc(-c3ccccn3)nc12,1.6,-0.1,-9.1,41.1*,100.0,35.2*,RORg counter=>40
Cc1sc2nc(CSc3nnc(Cc4cccs4)n3C3CCCCC3)[nH]c(=O)c2c1C,0.1,-0.9,-24.9,2.4,99.0,·,
Cn1nc(CC(=O)Nc2ccc3c(c2)CCC3)c2ccccc2c1=O,-1.2,0.4,·,20.1*,86.0,17.0*,
Cc1cc(NC(=O)COC(=O)c2oc3c(ccc4ccccc43)c2C)no1,5.5,0.2,15.5,-4.6,97.0,·,
COc1ccc(S[C@]2(C(=O)N3CCN(c4ncccn4)CC3)CC(=O)N(c3ccsc3)[C@@H]2c2ccc(OC)cc2)cc1,·,·,·,3.5,·,·,
COc1ccc(NC(=O)Cn2cc(C#N)c3ccccc32)cc1,-0.8,0.5,10.3,5.6,96.0,·,
Cc1cc2nc3c(=O)n(CCc4ccccc4)c(=O)[nH]c3nc2cc1N,-6.5,-3.8,-44.0,37.8*,107.0,33.9*,RORg counter=2.13*
Nc1ccn([C@@H]2O[C@H](C(=O)N[C@H](Cc3ccccc3)C(=O)N3CCN(C(=O)N4CCCCC4)CC3)[C@@H](O)[C@H]2O)c(=O)n1,-2.5,·,·,-2.1,·,·,
SMILES,PG9 Ab binder,Exocytosis inh,VLA-4 inh,NR1D1 modulator,ABCB6 inh 2,NR1D1 mod conf,others
COC(=O)c1c(-c2cccc3ccccc23)csc1NC(=O)Cc1ccc(OC)c(OC)c1,-1.2,0.0,-6.5,19.5*,92.0,30.0*,
Cc1ccc(S(=O)(=O)NCCCc2ccc3c(c2)[C@]2(CCC[C@@H](OCc4ccccc4)[C@@H]2NC(=O)CCc2ccccc2)C(=O)N3Cc2ccccc2)cc1,·,·,·,1.2,·,·,
Cc1cccc(C)c1OCc1cccc(C2Nc3ccccc3C(=O)N2Cc2ccco2)c1 (configuration not stated),·,·,·,11.3,·,·,
COC(=O)[C@]12C[C@H](CC(=O)NCc3cccs3)C(=O)N(Cc3ccccc3)C1=C[C@H](C1CCCC1)O[C@@H]2C,-0.8,·,·,-2.6,·,·,
CSc1nc2cc(C)nn2c(-c2ccccc2Cl)c1C#N,-1.3,-3.3,-2.7,41.7*,97.0,14.6,
CC(C)Nc1nc(-c2cccnc2)nc(-c2ccc(Cl)cc2)c1C#N,-0.1,14.6,-3.7,247.2*,96.0,54.5*,RORg counter=>40
CCCCCCSc1ccc(-c2nc3ccc(C)cn3c2NCCCC)cc1OC,2.0,11.3,·,16.1*,110.0,6.3,
COc1cc(/C=C/c2nc(N)nc(-c3ccccc3O)n2)cc(OC)c1OC,-0.9,25.3,7.3,4.8,98.0,·,
CC(C)Nc1nc(-c2ccncc2)nc(-c2ccc(Cl)cc2)c1C#N,-3.3,2.2,1.6,20.4*,97.0,9.0,
COC(=O)[C@]12C=CCN1[C@H](c1ccc(Cl)cc1)c1c(c3ccccc3n1S(=O)(=O)c1ccc(C)cc1)C2,·,·,·,3.0,·,·,
Cc1nc(NC(=O)c2ccc(Cl)cc2)sc1Cc1ccc2c(c1)OCO2,1.1,5.3,-3.9,30.5*,106.0,6.2,
CN1C(=O)CSC1=NCC12CC3CC(CC(C3)C1)C2,-0.6,-2.4,2.3,23.9*,93.0,32.0*,RORg counter=>40
CC(=O)Oc1c(/C=C(\C#N)C(N)=O)[nH]c2ccccc12,-43.3,-1.9,·,54.9*,127.0,65.6*,RORg counter=>40
CCN(CC)C1=CC2=CC(=C(C#N)C#N)CCC2CC1 (configuration not stated),-6.6,10.9,-8.1,65.7*,245.0,24.4*,
COc1ccccc1NC(=O)c1sc2nc(Cc3ccccc3)cc(C(F)(F)F)c2c1N,·,3.2,-26.5,44.5*,140.0,62.8*,RORg counter=>40
CCOC(=O)[C@@]12CN(C(=O)OC(C)(C)C)CC=C1N(Cc1ccc(OC)cc1)C(=O)[C@H]2CC(=O)NCCCN1CCCC1=O,·,·,·,2.0,·,·,
COC(=O)[C@]12C[C@H](CC(=O)NCCc3ccccc3OC)C(=O)N(Cc3cccc4ccccc34)C1=C[C@H](COCc1ccccc1)O[C@@H]2C,·,·,·,-1.1,·,·,
Cc1ccc(C(=O)CSc2cnc3ccccc3n2)cc1C,2.5,-1.8,-13.8,29.8*,121.0,14.1,
COc1cc(/C=C2\SC(=S)N(NC(=O)c3ccccc3O)C2=O)ccc1O,-4.1,32.0,i,5.5,218.0,·,
CCCOc1ccc(C2C(C(=O)c3ccco3)=C(O)C(=O)N2CCCn2ccnc2)cc1OC (configuration not stated),-0.5,-2.7,·,0.0,101.0,·,
Cc1cc2c(cc(C(=O)OC(C)C(=O)NCc3ccccc3)n2C)o1 (configuration not stated),-1.3,3.9,·,26.3*,103.0,17.5*,
CC1(C)Cc2c(C#N)c(SCc3ccccc3)nc(N3CCOCC3)c2CO1,-0.4,6.8,11.7,4.3,92.0,·,
